Assay results reported in PubChem BioAssay.
“And” between values parts separate entries of the source, which are not always exact repeats. Equal values may be shown once. Records with an inconclusive call do not appear. The source made the active and inactive calls. Unless noted, cut-off not given; nearly all actives show AC50 up to about 30 µM.

Tests used:
[1] = Wnt pathway potentiators raising nuclear beta-catenin – imaging, WNT3A-conditioned medium, mouse C2C12, NPC library, primary screen (AID 1117326; in the data active means nuclear beta-catenin stimulation mostly above about 4.2%, no sharp cut-off; inactive means mostly below about 10%; further: reference of the scale not given here); details: stronger effect = higher value
[2] = stimulators of insulin release from INS-1E, primary screen, cell-based, 5 mM glucose, NPC library (AID 1117329;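 active means compound raises insulin release from rat beta cells at 5 mM glucose, no numeric limit stated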; further: reference of the scale not given here); details: rat INS-1E insulin secretion, at 10 µM, stronger effect = higher value
[3] = growth inhibition of GSK3B-pretreated HCT116 cells – cell-based, CellTiter-Glo, 0.2 to 20 µM (AID 1117336;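 active means compounds lowering colon cancer cell viability after pretreatment blocking the GSK3B kinase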); details: HCT116 viability after GSK3B inhibitor, at 20 µM, stronger effect = higher value
[4] = inhibition of endothelial tube formation, primary screen, imaging, VEGF stimulated, CD31 staining, tube area, NPC library (AID 1117340;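 active means compound that reduces growth-factor-driven endothelial tube area in a mixed cell culture, no cutoff stated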); details: VEGF-stimulated ADSC/ECFC co-culture, at 10 µM, stronger effect = higher value
[5] = GLP1 release stimulators, primary, NCI-H716, NPC library (AID 1117341;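 active means compound raises GLP1 secretion from the human gut endocrine cells, with no numeric limit stated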; further: reference of the scale not given here); details: NCI-H716 cells, at 10 µM, stronger effect = higher value
[6] = HCT116 colon cancer cell growth inhibition, primary screen, CellTiter-Glo luminescence, NPC library (AID 1117342;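 active means compounds that lower survival of HCT116 colon cancer cells in the luminescence readout, no numeric limit stated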); details: at 20 µM (top of the series)
[7] = reduced SW480 viability measured with CellTiter-Glo, NPC library, primary (AID 1117343;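 active means compounds that lower viability of the colon cancer cells in the luminescence readout, with no numeric limit stated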); details: CellTiter-Glo luminescence; at 20 µM (top of the series) unless noted
[8] = NPC library primary testing for decreased DLD-1 cell viability via CellTiter-Glo (AID 1117346;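 active means compounds that lower survival of DLD-1 colon cancer cells in the luminescence readout, no cutoff given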); details: DLD-1 viability, CellTiter-Glo luminescence; at 20 µM (top of the series)
[9] = viability loss in pontine glioma line – cell-based, JHH-DIPG-1, MIPE4.0, CellTiter-Glo, qHTS, dose response (AID 1347062; cut-off not given, nearly all actives have AC50 up to about 27 µM;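 on AC50: cells exposed to compound for two days before readout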); details: JHH-DIPG-1 viability, CellTiter-Glo ATP luminescence
[10] = viability loss in pontine glioma line – cell-based, SU-DIPG-XXV, MIPE5.0, CellTiter-Glo, qHTS, dose response (AID 1347065; cut-off not given, nearly all actives have AC50 up to about 26 µM;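 further: cells exposed to compound for 48 hours before ATP readout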); details: CellTiter-Glo ATP luminescence
[11] = growth inhibition of DIPG cells – cell-based, MIPE4.0 library, CellTiter-Glo luminescence, qHTS (AID 1347066); details: SU-DIPG-VI viability, CellTiter-Glo ATP luminescence;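 further: cells exposed to compound for 48 hours before readout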
[12] = JHH-DIPG-1 glioma cell viability, MIPE5.0 library, CellTiter-Glo luminescence, qHTS (AID 1347067; cut-off not given, nearly all actives have AC50 up to about 26 µM;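 further: cells exposed to compound for 48 hours before readout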); details: JHH-DIPG-1 glioma viability, CellTiter-Glo ATP luminescence
[13] = viability loss in pontine glioma line – cell-based, SU-DIPG-XIII, MIPE4.0, CellTiter-Glo, qHTS, dose response (AID 1347061; cut-off not given, nearly all actives have AC50 up to about 37 µM;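 further: cells exposed to compound for 48 hours before readout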); details: CellTiter-Glo ATP luminescence
[14] = viability loss in pontine glioma line – cell-based, SU-DIPG-IV, MIPE4.0, CellTiter-Glo, qHTS, dose response (AID 1347063); details: CellTiter-Glo ATP luminescence;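 further: compound exposure lasted 48 hours before the viability readout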
[15] = MELAS cybrid and Rieske KO viability enhancers – cell-based, MELAS cybrids, Rieske KO mouse fibroblasts, CellTiter-Glo, primary screen (AID 1508586;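 active means mean z-score across replicates of 1.96 or higher in either the MELAS or the Rieske mutant cell line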;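 further: z relative to plate mean and SD of compound and empty wells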); details: low glucose
[16] = growth inhibition of DIPG cells – cell-based, MIPE5.0 library, qHTS (AID 1347068; cut-off not given, nearly all actives have IC50 up to about 30 µM;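 on IC50: cells exposed to compound for 48 hours before viability readout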); details: SU-DIPG-XXV viability
[17] = P. berghei load reduction in hepatocytes – cell-based, HepG2, luciferase luminescence, HepG2 viability, primary screen (AID 624349; in the data active means parasite load remaining mostly below about 12%, no sharp cut-off; inactive means mostly above about 10%;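 further: 100% = mean of DMSO negative control wells on the same plate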); details: P. berghei liver stage in HepG2, luciferase luminescence, concentration not given here; parasite load remaining: stronger effect = lower value; viability: measured here: HepG2 viability without parasites
[18] = galactose survival enhancers in mitochondrial complex I cybrids – cell-based, galactose medium, ATP luminescence, primary screen (AID 1645843;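 active means z-score of at least 1.8 in each of two replicates, scored against plate mean and spread of sample wells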;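 further: positive z means more ATP and so rescue of galactose-driven cybrid death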); details: complex I mutant cybrid cells, 72 h, stronger effect = higher value
[19] = MELAS cybrid survival, CellTiter-Glo 48 h, stronger effect = higher value
[20] = Rieske KO mouse fibroblast survival, CellTiter-Glo 72 h

COc1cc(NCc2ccc3nc(N)nc(N)c3c2C)cc(OC)c1OC
71.7%: nuclear beta-catenin stimulation ([1]; stimulation, at 2 µM)
inactive: insulin secretion stimulation [2] 3.6% | GLP1 secretion stimulation [5] 2.9%
active: nuclear beta-catenin stimulation ([1]; at 10 µM) 40.4% | viability decrease [3] 105% | tube area decrease [4] 60.1% | inhibition of viability [6] 94.9% | viability decrease (inhibition) [7] 142% | viability decrease (inhibition) [8] 70.6% | AC50 [9] 18.7 µM | AC50 [10] 2.95 µM | AC50 [11] 20.9 µM | AC50 [12] 2.63 µM

COc1cccc(N(C)C(=S)Oc2ccc3c(c2)CCCC3)n1
0.4%: nuclear beta-catenin stimulation ([1]; stimulation, at 2 µM)
inactive: nuclear beta-catenin stimulation ([1]; at 10 µM) 0.4% | insulin secretion stimulation [2] -2.1% | viability decrease [3] 48.8% | tube area decrease [4] 17.8% | GLP1 secretion stimulation [5] -2.3% | inhibition of viability [6] 13.6% | outcome [13] | outcome [9] | outcome [14] | z-score [15, 19] 0.186
-0.761: z-score [15, 20]
active: viability decrease (inhibition) [7] 54.5% | viability decrease (inhibition) [8] 55.4%

CCCCC(CC)COC(=O)C(C#N)=C(c1ccccc1)c1ccccc1 (stereo not given)
inactive: nuclear beta-catenin stimulation ([1]; at 10 µM) -0.2% | insulin secretion stimulation [2] -1.3% | GLP1 secretion stimulation [5] -1.3% | inhibition of viability [6] 43.8% | viability decrease (inhibition) [7] 28.2% | outcome [9] | outcome [14] | outcome [11] | outcome [16]
active: viability decrease [3] 51.7% | tube area decrease [4] 19.7% | viability decrease (inhibition) [8] 56.9%
0.7%: nuclear beta-catenin stimulation ([1]; stimulation, at 2 µM)

COC(=O)C1=C(C)NC(C)=C(C(=O)OCCN2CCN(C(c3ccccc3)c3ccccc3)CC2)C1c1cccc([N+](=O)[O-])c1 (stereo not given)
1.09 and 0.891 and 0.572: z-score [15, 20]
active: viability decrease [3] 52.2% | tube area decrease [4] 106% | inhibition of viability [6] 78.5% | viability decrease (inhibition) [7] 135% | viability decrease (inhibition) [8] 96.4% | AC50 [10] 5.9 µM | AC50 [12] 13.2 µM | IC50 [16] 8.33 µM
1.4%: nuclear beta-catenin stimulation ([1]; stimulation, at 2 µM)
inactive: parasite load remaining [17] 20.2% | nuclear beta-catenin stimulation ([1]; at 10 µM) 7.1% | insulin secretion stimulation [2] -1.1% | GLP1 secretion stimulation [5] -1.8% | outcome [9] | outcome [14] | outcome [11] | z-score [15, 19] -0.211 and -0.214 and 0.218 | z-score [18] -1.36
100%: viability [17]
